Growth data for 16 molecules are collected here from PubChem BioAssay (NCI).

Among the test systems are T-47D breast; BT-549 breast; MDA-MB-435 melanoma; SW-620 colon; MCF7 breast; HCT-116 colon; HCC-2998 colon; KM12 colon.
What all share (test): NCI-60 one-dose screen, 48 h (100 = growth as untreated, 0 = no growth, -100 = all killed)
Conditions in all cases: 10 µM unless noted

This is part of a sample that, as a whole, favours compounds with a hit. Of some 83,000 tested, about 20% had one in any assay.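 Activity criterion: percent growth below 10, measured after cells in 96-well plates were exposed to a single compound concentration for 48 hours.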 Values without a mark were called inactive. The source made the active and inactive calls.

As for `OC(COc1ccccc1)CN1CCN(c2ccc(Cl)cc2)CC1` (stereo not drawn), the growth in the experiment on T-47D breast was 102%; in the experiment on BT-549 breast it was 101%; with MDA-MB-435 melanoma, 121%; with SW-620 colon, 98.7%; with MCF7 breast, 102%; in the experiment with HCT-116 colon, 92.6%. Moreover, the figures for the growth in the experiment with HCC-2998 colon and in the experiment on KM12 colon were 109% and 98%, respectively.
In the case of `COc1cccc2nc3n(c12)C(c1c(F)cccc1F)SC3` (stereo not drawn), the growth in the experiment with T-47D breast was 104%; in the experiment with BT-549 breast, 108%; in the experiment on MDA-MB-435 melanoma it was 106%; with SW-620 colon it was 106%; in the experiment on MCF7 breast it was 104%; with HCT-116 colon, 93.8%. Also, the growth was 99.9% in the experiment with HCC-2998 colon and 100% in the experiment with KM12 colon.
On to `CNCCCNc1nc2ccccc2c2c(=O)c3cc(OC)ccc3sc12`, for which the growth in the experiment on T-47D breast is 81.7%; in the experiment with BT-549 breast, 89.2%; in the experiment with MDA-MB-435 melanoma, 37.3%; with SW-620 colon, -50.3% (active); in the experiment on MCF7 breast, 59.4%; with HCT-116 colon, 10.3%. For the same molecule, the growth was -71% (active) in the experiment with HCC-2998 colon and 35.3% in the experiment with KM12 colon.
For `NCCNc1nc2ccccc2c2c(=O)c3cccc(F)c3sc12`, the growth in the experiment with T-47D breast is 70.7%; in the experiment with BT-549 breast, 98.5%; in the experiment on MDA-MB-435 melanoma, 58.5%; in the experiment on SW-620 colon it was 17.7%; in the experiment with MCF7 breast it was 45.1%; in the experiment on HCT-116 colon it was 15.1%. The growth in the experiment with HCC-2998 colon was 15.5%; in the experiment with KM12 colon, 34.3%.
Regarding `COc1cc(Nc2cn[nH]c2-c2ccc(Cl)cc2)cc(OC)c1OC`, the growth is 23.4% in the experiment on T-47D breast; 46.5% in the experiment with BT-549 breast; -37.1% (active) with MDA-MB-435 melanoma; 19.3% in the experiment with SW-620 colon; 20.7% in the experiment on MCF7 breast; 20.7% with HCT-116 colon. Moreover, the growth in the experiment on HCC-2998 colon was -28.5% (active); in the experiment with KM12 colon it was 20.2%.
Consider `COc1ccc(-c2cc3c4c(nc5ccccc5c4c2)CC(c2cc(OC)c(OC)c(OC)c2)O3)cc1` (stereo not drawn), for which the growth with T-47D breast is 14.1%; in the experiment with BT-549 breast it was 64.6%; in the experiment with MDA-MB-435 melanoma, 56.4%; with SW-620 colon it was 37.9%; in the experiment with MCF7 breast, 61.3%; in the experiment with HCT-116 colon it was 1.01% (active). In addition, the results for the growth with HCC-2998 colon and in the experiment with KM12 colon were 43.1% and 60.4%, respectively.
Turning to `COc1ccc(C(=S)N2CCN(c3cccc(C)c3)CC2)cc1OC`, the growth in the experiment on T-47D breast is 76%; with BT-549 breast it was 59.1%; with MDA-MB-435 melanoma, 2.58% (active); with SW-620 colon it was 36.5%; in the experiment with MCF7 breast it was 43.4%; with HCT-116 colon, 37%. Further, the growth in the experiment with HCC-2998 colon is 62.5%; in the experiment on KM12 colon, 43.2%.
For `CCCCC[C@H](O)C/C=C1/C(=O)C=C[C@@H]1C/C=C\CCCC(=O)OC`, the growth with T-47D breast was 69.3%; with BT-549 breast it was 35.3%; with MDA-MB-435 melanoma, -9.31% (active); with SW-620 colon, 16.1%; in the experiment on MCF7 breast it was 18.6%; in the experiment on HCT-116 colon it was 13%. The growth with HCC-2998 colon is 77.8%; in the experiment with KM12 colon it was 16.5%.
Turning to `CN(C)CC#Cc1ccc2ncc(C#N)c(Nc3ccc(F)c(Cl)c3)c2c1`, the growth in the experiment with T-47D breast was 44%; in the experiment with BT-549 breast it was 51.1%; with MDA-MB-435 melanoma, 65.3%; in the experiment on SW-620 colon it was 57.3%; in the experiment with MCF7 breast, 79.4%; in the experiment on HCT-116 colon, 40.7%. For the same molecule, the growth in the experiment with HCC-2998 colon was 60.3%; in the experiment on KM12 colon, 79.7%.
With `COc1cc(/C=C/C(=O)/C=C/c2cc(OC)c3c(c2OC)OCO3)c(OC)c2c1OCO2`, the growth was 31% with T-47D breast; 31.4% with BT-549 breast; 11.5% in the experiment with MDA-MB-435 melanoma; 17.8% with SW-620 colon; 19.1% in the experiment on MCF7 breast; 2.58% (active) with HCT-116 colon. For the same molecule, the results for the growth with HCC-2998 colon and in the experiment with KM12 colon were 107% and 37%, respectively.
For `Cc1ccc(S(=O)(=O)Oc2ccc(NC(=O)c3ccc(Cl)cc3)cc2)cc1`, the growth was 98.1% with T-47D breast; 90.8% in the experiment on BT-549 breast; 105% in the experiment on MDA-MB-435 melanoma; 103% with SW-620 colon; 91.8% in the experiment with MCF7 breast; 81% in the experiment with HCT-116 colon. Further, the values for the growth in the experiment on HCC-2998 colon and with KM12 colon were 104% and 103%, respectively.
`CCCCCCCCCCCCCCCCCCOc1ccccc1CC(=O)OCC[N+](CC)(CC)CC`: the growth with T-47D breast is 23.5%; in the experiment with BT-549 breast, 76.3%; in the experiment with MDA-MB-435 melanoma it was 11%; in the experiment on SW-620 colon it was 21.6%; with MCF7 breast it was 12.9%; in the experiment on HCT-116 colon, 19.8%. In addition, the growth in the experiment on HCC-2998 colon was 22.5%; in the experiment with KM12 colon, 51.3%.
Regarding `CCCCCCCCCCCCCCCCCC1OCC(COC(=O)O[C@]2(CC)C(=O)OCc3c2cc2n(c3=O)Cc3cc4ccccc4nc3-2)O1` (stereo partly drawn), the growth in the experiment with T-47D breast is 64.6%; in the experiment on BT-549 breast it was 80%; in the experiment with MDA-MB-435 melanoma, 92.6%; with SW-620 colon, 57.1%; in the experiment with MCF7 breast, 44.4%; in the experiment with HCT-116 colon, 66.8%. Also, the growth in the experiment with HCC-2998 colon was 84.7%; in the experiment with KM12 colon, 94.8%.
As to `O=C1NC(=O)C(Cn2cnc3ccccc32)N1` (stereo not drawn), the growth in the experiment on T-47D breast is 106%; in the experiment on BT-549 breast it was 110%; in the experiment with MDA-MB-435 melanoma it was 100%; in the experiment with SW-620 colon, 99.3%; in the experiment on MCF7 breast it was 92.1%; with HCT-116 colon, 109%. Also, the values for the growth in the experiment on HCC-2998 colon and in the experiment with KM12 colon were 103% and 102%, respectively.
With `CNc1nc2c(s1)C(c1cc(F)ccc1F)CC(=O)N2` (stereo not drawn), the growth with T-47D breast is 63.6%; in the experiment on BT-549 breast it was 80.5%; in the experiment with MDA-MB-435 melanoma, -51.6% (active); in the experiment with SW-620 colon, 30.9%; with MCF7 breast it was 36.5%; with HCT-116 colon, 53.5%. Further, the results for the growth with HCC-2998 colon and in the experiment on KM12 colon were 88.1% and 52.9%, respectively.
`O=c1c2cc(F)ccc2sc2c(N3CCCCC3)nc3ccccc3c12`: the growth was 105% in the experiment with T-47D breast; 90.3% in the experiment with BT-549 breast; 107% in the experiment on MDA-MB-435 melanoma; 104% in the experiment with SW-620 colon; 95.8% in the experiment with MCF7 breast; 90.9% in the experiment with HCT-116 colon. The growth with HCC-2998 colon was 101%; in the experiment with KM12 colon, 105%.
